About 220 (9.2%) of roughly 2,400 compounds were called active.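 How the source made its calls: active means signal change above the mean of dofetilide-free buffer controls plus 3 SD, so a positive margin; inactive means the rest.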 Only a selection was taken, and actives are over-represented in it overall.
experiment: thallium signal changes without hERG – cell-based, CHO-K1 parental line, FluxOR thallium flux, counter-screen for hERG block protection project, confirmation (AID 1839); conditions: CHO-K1 parental cells, FluxOR thallium flux fluorescence; at 10 µM;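 further: compounds applied alone with no dofetilide to cells lacking hERG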

Row | SMILES | signal change vs control minus 3*SD hit threshold (margin above threshold, higher = more increase)
1 | CCOP(=O)(OCC)C(NC(=O)c1ccc(OC)c(OC)c1)c1ccccc1 (stereo unspecified) | -21.4% (inactive)
2 | Cc1ccccc1NC1=C/C(=N\S(=O)(=O)c2ccc(C(=O)O)cc2)c2ccccc2C1=O | -22% (inactive)
3 | S=c1[nH]c(-c2ccccc2)cn1/N=C/c1cccc2ccccc12 | -17.6% (inactive)
4 | Cc1cc2[nH]c(=O)c(=O)[nH]c2cc1S(=O)(=O)N1CCN(c2cccc(C)c2C)CC1 | -25% (inactive)
5 | CCCCOC(=S)NC(=O)c1sc2ccccc2c1Cl | 24.5% (active)
6 | C=CCn1c2ccccc2c(=O)c2cc(C#Cc3ccsc3)ccc21 | -24.5% (inactive)
7 | Cc1ccc(NC(=S)NC(=O)c2ccc(-c3ccccc3)cc2)cc1 | -23.5% (inactive)
8 | COc1ccc(NC(=O)C(=O)NNC(=O)c2ccc(Cl)cc2Cl)cc1 | -20.1% (inactive)
9 | COCCn1c(=S)[nH]c2sc3c(c2c1=O)CCC(C)C3 (stereo unspecified) | 18.3% (active)
10 | O=C(NC(=S)Nc1cccc(C(F)(F)F)c1)c1csnn1 | 52.4% (active)
11 | Cc1cccc(NC(=S)NC(=O)c2ccco2)c1C | 20% (active)
12 | Cc1ccc(/C=C/C(=O)C2C(=O)c3ccccc3C2=O)cc1 | 8.4% (active)
13 | O=C(O)c1ccc(N=NNc2cccc([N+](=O)[O-])c2)cc1 | -26.6% (inactive)
14 | C/C(CC(=O)Nc1ccccn1)=N\NC(=O)C(=O)Nc1cccc(Cl)c1C | -14.9% (inactive)
15 | COc1cc(CNn2nnnc2N)ccc1OCC(=O)NC(C)(C)C | -34.7% (inactive)
16 | Cc1ccc(/C=C/C(=O)c2ccccc(=O)c2O)cc1C | -20.1% (inactive)
17 | Cc1ccc(NC(=O)C2C3CCC(O3)C2C(=O)O)cc1C (stereo unspecified) | -26% (inactive)
18 | CCc1ccc(C(=O)CSc2nc3ccccc3c(=O)[nH]2)cc1 | -26.7% (inactive)
19 | Cc1ccnc(N2CCC(C(=O)Nc3ccc(Oc4ccccc4)cc3)CC2)n1 | -28.4% (inactive)
20 | Cc1cccc(NC(=O)C(=O)NNC(=O)c2ccc(C(C)(C)C)cc2)c1 | 44.5% (active)
21 | S=c1nc(C2CCCCC2)n(-c2ccccc2)[nH]1 | -0.7% (inactive)
22 | O=c1[nH]c(C(Cl)(Cl)Cl)nc2ccc3ccccc3c12 | -12% (inactive)
23 | CC(Oc1ccc(Br)cc1)c1nc2c3ccccc3nc(=S)n2[nH]1 (stereo unspecified) | -25% (inactive)
24 | CCOc1ccc(/C=C2\CCc3ccccc3C2=O)cc1 | -33.6% (inactive)
25 | O=C(NC(=S)Nc1ccccc1Cl)c1ccco1 | -7.5% (inactive)
26 | O=c1c2cccnc2[nH]c(=S)n1CCC1=CCCCC1 | 14.4% (active)

Row | SMILES | signal change vs control minus 3*SD hit threshold (margin above threshold, higher = more increase)
27 | C=CCN(CC=C)C(=S)NC(=O)c1ccc(C)c(Br)c1 | 48.9% (active)
28 | Cc1ccccc1Cc1c(C)nc2c(C(=O)NCc3ccc4c(c3)OCO4)cnn2c1C | -30.9% (inactive)
29 | Cc1[nH]c(-c2ccccn2)nc(=S)c1Cl | 18.1% (active)
30 | O=C(CCc1ccccc1)NC(=S)Nc1cc(C(F)(F)F)ccc1N1CCOCC1 | -29.5% (inactive)
31 | Cc1csc(NC(=S)NC(=O)c2ccccc2)n1 | -14.7% (inactive)
32 | NC(=O)[C@@H]1CCCN1Cc1nc(Cc2ccccc2Cl)no1 | -33.1% (inactive)
33 | CCOC(=O)N1CCN(C(=O)c2ccc(Cl)c(S(=O)(=O)Nc3ccccc3)c2)CC1 | -11.6% (inactive)
34 | O=[N+]([O-])c1cccc(/C=C/c2nc(C=Nc3ccccc3)c(O)o2)c1 | -34.1% (inactive)
35 | CC1=NN(C(=O)c2ccccc2Br)C(O)(c2ccc(Cl)cc2)C1 (stereo unspecified) | -36.1% (inactive)
36 | CSc1nc2c(c(=O)[nH]1)C(c1ccc(Cl)cc1)CC(=O)N2 (stereo unspecified) | -31.6% (inactive)
37 | CCCn1c(=S)[nH]c2sc3c(c2c1=O)CCCC3 | 32.1% (active)
38 | CCN(CC)C(=S)NC(=O)c1ccc(Cl)cc1Cl | 3.8% (active)
39 | Cc1cccc(NC(=S)NC(=O)c2ccc(Br)o2)c1C | -13.6% (inactive)
40 | CCN(CC)C(=O)CN1C(=O)c2cccc3cccc(c23)C1=O | -21.1% (inactive)
41 | Oc1c(Br)cc(Br)cc1C=Nc1ccc2c(c1)OCCO2 | -5.9% (inactive)
42 | CCCN(CC1CC1)C(=S)Nc1ccccc1F | -25.8% (inactive)
43 | O=C(N/N=C/c1ccc(Sc2ccccn2)o1)c1cc2ccccc2cc1O | -17.7% (inactive)
44 | COCCn1c(=S)[nH]c2sc3c(c2c1=O)CCCC3 | -5.6% (inactive)
45 | C=CCN(CC=C)C(=S)NC(=O)/C=C/c1ccc(OC)cc1 | -19.8% (inactive)
46 | COc1ccc(C(CC(=O)N2CCOCC2)c2c(O)cc(OC)cc2OC)cc1 (stereo unspecified) | -27.3% (inactive)
47 | C=CCn1c(O)c(N=NC(=S)Nc2ccc(OC)cc2)c2ccccc21 | -17.1% (inactive)
48 | CC(=O)c1c(C)[nH]c(-c2ccccc2)nc1=S | -20.4% (inactive)
49 | CCOC(=O)C1=C(c2ccccc2)NC(=O)NC1c1ccc(OC)c(OC)c1 (stereo unspecified) | -32.6% (inactive)
50 | O=C(NNC(=S)NC(=O)c1sc2ccccc2c1Cl)c1ccc(Cl)cc1 | -22.6% (inactive)
51 | S=c1[nH]nc(-c2cccs2)n1/N=C/c1c(Cl)cccc1Cl | -17.3% (inactive)
52 | CCOC(=O)c1c(NC(=S)NC)sc2c1CCCC2 | -11% (inactive)

Row | SMILES | signal change vs control minus 3*SD hit threshold (margin above threshold, higher = more increase)
53 | CCc1cccc(C)c1NC(=O)C1=C(C(=O)O)CCCC1 | -33.6% (inactive)
54 | Cc1ccc(OCC(=O)NC(=S)Nc2ccc(Br)cn2)cc1 | -4.8% (inactive)
55 | COc1ccc(NC(=O)C2CC3CCC2C3)c(OC)c1 (stereo unspecified) | -22.3% (inactive)
56 | Cc1nnc2ccc(-c3cccc(NC(=O)c4ccc(Cl)nc4)c3)nn12 | -41.7% (inactive)
57 | O=c1c(-c2ccc(Cl)cc2)[n+]([O-])c2ccccc2n1O | 29.3% (active)
58 | COc1ccc(NC(=O)c2cn(-c3ccccc3)nc2-c2ccncc2)cc1 | -28.9% (inactive)
59 | COc1cccc(CCNS(=O)(=O)CCNC(=O)c2cccc(OC)c2)c1 | -25.6% (inactive)
60 | CC(C)Oc1cc(S(=O)(=O)N2CCCCC2)ccc1N | -27.8% (inactive)
61 | O=C1CC(N2CCN(c3ccccc3Cl)CC2)C(=O)N1c1ccc(F)cc1 (stereo unspecified) | -20.8% (inactive)
62 | COc1cccc(/C=N/n2c(SC)nnc2-c2ccccc2)c1O | -24.3% (inactive)
63 | O=[N+]([O-])c1cccnc1Sc1n[nH]c(-c2ccc(Cl)cc2)n1 | -19.6% (inactive)
64 | C/C(=N\NC(=O)c1cc2ccccc2cc1O)c1ccccn1 | -32.4% (inactive)
65 | O=c1ccc(N=Nc2ccccc2)ccc1O | 27.6% (active)
66 | O=C(NC(=S)Nc1ccccc1)c1cccs1 | -16.6% (inactive)
67 | Cn1cc([N+](=O)[O-])c(C(=O)NCc2cc3cc(Cl)ccc3[nH]2)n1 | -24.3% (inactive)
68 | CCc1ccc(/C=N/NC(=O)c2nnn(-c3nonc3N)c2C(C)C)cc1 | -35% (inactive)
69 | CCOC(=O)N/N=C/C=C/c1ccccc1[N+](=O)[O-] | -14.5% (inactive)
70 | CCCCn1nc(NC(=O)COC)c2cc3ccc(C)cc3nc21 | -27.6% (inactive)
71 | CC(=O)c1c(N2CCCC2)[nH]c(-c2ccccc2)nc1=S | -21.2% (inactive)
72 | CC(Oc1ccc(Cl)cc1Cl)C(=O)NC(=S)N1CCc2ccccc21 (stereo unspecified) | -7.9% (inactive)
73 | CN1C(=O)/C(=N\OC(=O)c2cccc3ccccc23)c2ccccc21 | -18.7% (inactive)
74 | CCC1(C)Cc2c(sc3nc(SC)[nH]c(=S)c23)CO1 (stereo unspecified) | 48.8% (active)
75 | Cc1cc(=O)[nH]c(=S)n1-c1ccccc1 | -38.5% (inactive)
76 | COC(=O)c1sc(NC(=S)NC(=O)c2ccccc2C)nc1C | -2.6% (inactive)
77 | COc1ccc(C(=O)N(CN2CCCC2=O)c2ccc(C)cc2)cc1 | -4.3% (inactive)
78 | CCCCN1C(=O)/C(=C2/Sc3ccc(Cl)cc3N2CC)SC1=S | -39.8% (inactive)

Row | SMILES | signal change vs control minus 3*SD hit threshold (margin above threshold, higher = more increase)
79 | COc1ccccc1C(=O)Nc1ccnn1C1CCN(C(=O)c2ccoc2C)CC1 | -41.5% (inactive)
80 | O=c1c2ccc(Cl)cc2nc(-c2cccc(C(F)(F)F)c2)n1O | 66.5% (active)
81 | ON/C=N/C(=S)Nc1ncc(C(F)(F)F)cc1Cl | 6.1% (active)
82 | CC(C)Cn1c(=S)[nH]c2cc(Cl)ccc21 | -22.1% (inactive)
83 | CCOc1ccc(/C=C2/SC(=O)NC2=S)cc1 | 39% (active)
84 | CCc1ccc(NC(=O)C(=O)NNC(=O)COc2cccc(OC)c2)cc1 | -13.5% (inactive)
85 | Cc1sc2ncnc(SCC(=O)c3ccc(O)cc3O)c2c1C | -22.1% (inactive)
86 | CCCCNC(=O)N1CCCC(C(=O)c2cc(C)c(OC)c(C)c2)C1 (stereo unspecified) | -38% (inactive)
87 | Fc1cccc2sc(Nc3nc4c(F)cccc4s3)nc12 | -6.3% (inactive)
88 | CC[C@@H](C(=O)[C@@H](C)[C@@H](O)[C@H](C)CCc1ccc(C)c(O)c1C(=O)O)[C@H]1O[C@](CC)([C@H]2CC[C@](O)(CC)[C@H](C)O2)C[C@@H]1C | 58.8% (active)
89 | O=c1c2cc(Br)ccc2nc(-c2cccc(C(F)(F)F)c2)n1O | 69.7% (active)
90 | O=C(Cn1cncn1)c1ccccc1Br | -37.9% (inactive)
91 | COc1cc(Cl)c(C)cc1NC(=O)CSc1sc2c(O)cc(=O)[nH]c2c1C#N | -30.6% (inactive)
92 | O=C(NCC(c1cccs1)N1CCOCC1)c1cc(S(=O)(=O)N2CCOCC2)ccc1F (stereo unspecified) | -28.4% (inactive)
93 | Cc1ccc(C)n1-n1c(C)nc2scc(-c3ccccc3)c2c1=O | -33.2% (inactive)
94 | CS(=O)(=O)N1CCN(c2ccccc2NC(=O)Nc2cccc(Cl)c2)CC1 | -32.6% (inactive)
95 | COc1ccc(-n2nc(C(=O)NCC(=O)NCc3ccc(F)cc3)c3ccccc3c2=O)cc1OC | -26.4% (inactive)
96 | O=C(NC(=S)NNC(=O)c1cccs1)c1ccc(Br)o1 | -45.9% (inactive)
97 | CSc1nsc(SCC(=O)Nc2ccccc2C(=O)O)n1 | -22.4% (inactive)
98 | O=c1[nH]c2ccc(S(=O)(=O)NCc3ccccc3)cc2[nH]1 | -30.8% (inactive)
99 | Cc1cccc(/C=N/NC(=O)c2cc(Br)ccc2O)n1 | -26.5% (inactive)
100 | O=Cc1cc(-c2ccccc2)[nH]c1-c1ccccc1 | -28.6% (inactive)
101 | Cc1ccc(NC(=O)c2cc(NC(=O)/C=C\C(=O)O)ccc2N2CCCCC2)cc1 | -12.7% (inactive)

Source: PubChem BioAssay AID1839 (Johns Hopkins Ion Channel Center, 2009)
